Source: PubChem BioAssay
Results with a measured potency or affinity are listed apart. Activity calls are given as the source filed them.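 How the source made its calls: active means fitted dose curve reaches 40% lysis signal rise at or below the highest valid concentration tested for that sample; inconclusive means flat fit between 30% and 70%, or poor curve fit; inactive means signal falls, stays flat within 30%, or no crossing.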

Assay: inducers of Cryptococcus neoformans cell lysis, dose response, AK release luminescence, cherry-picks (AID 687000);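 further: luminescent detection of adenylate kinase leaking from lysed yeast; 0% = median neutral control signal and 100% = double that signal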
Settings: C. neoformans lysis, adenylate kinase release luminescence, 4 h, 100% = twice the neutral-control signal; series mostly up to 15 µM; lysis activity: at the top concentration

Lysis activity, inactive:
COc1cccc(S(=O)(=O)N(C)C[C@H]2OCc3cnnn3CCCC(=O)N([C@H](C)CO)C[C@H]2C)c1 -0.227%
COc1cccc(S(=O)(=O)Nc2ccc3c(c2)[C@H]2C[C@H](CC(=O)NCc4ccccc4F)O[C@@H](CO)[C@H]2O3)c1 -3.67%
COCC(=O)NC[C@@H]1N[C@@H](CO)[C@H]1c1ccc(C2=CCCC2)cc1 -7.05%
CCC(C)(C(=O)Nc1cccc(C)c1)N1CCC1=O (centres undefined) -0.275% [at 28.5 µM]
Cc1ccc(NC(=O)[C@H](C)NC(=O)C2CCN(C(=O)[C@@H](N)C(C)C)CC2)cc1 -1.83%
CNC(=O)C[C@@H]1CC[C@@H]2[C@H](COc3ccc(NC(=O)c4cc(C)on4)cc3C(=O)N2C)O1 -8.25%
Cc1cc(C)c(N2CCCC2C(=O)Nc2cccc(C(F)(F)F)c2)c(C)c1 (centres undefined) -3.13% [at 19.5 µM]
C/C=C/c1ccc([C@@H]2[C@@H](CO)N3CCCCN(C(=O)Nc4ccc(OC)cc4)C[C@H]23)cc1 1.76%
O=C(NCC[C@H]1CC[C@H](NS(=O)(=O)c2ccc(F)cc2)[C@@H](CO)O1)c1ccc2c(c1)OCO2 12.6%
Cc1noc(C)c1NC(=O)N(C)C[C@@H]1Oc2ccc(NC(=O)NC(C)C)cc2CC(=O)N([C@H](C)CO)C[C@H]1C 39.9%
N#C[C@@H]1[C@@H](c2ccccc2)[C@@H](CO)N1C(=O)Cc1ccccc1 -0.011%
CN1[C@@H]2c3ccc(-c4cccnc4)c(=O)n3C[C@@H]2[C@@H](CO)[C@@H]1C(=O)N1CCc2ccccc2C1 -10.6%
CCCC(=O)Nc1ccc2c(c1)OC[C@@H](C)N(Cc1cncnc1)C[C@@H](C)[C@@H](OC)CN(C)C2=O 16.5%
C/C=C/c1ccc([C@@H]2[C@@H](CNC(=O)C3CC3)N(C(=O)CC)[C@H]2CO)cc1 -10%
C[C@@H]1CN([C@@H](C)CO)C(=O)c2cccc(NC(=O)c3ccncc3)c2O[C@H]1CN(C)C(=O)Nc1ccccc1 -7.21%
CO[C@H]1CN(C)C(=O)c2ccc(NC(C)=O)cc2OC[C@H](C)N(C(=O)c2ccncc2)C[C@@H]1C -1.55%
COc1ccc(CN(C)C[C@H]2OCCCC[C@@H](C)Oc3ccc(NC(=O)c4ccccc4)cc3C(=O)N([C@H](C)CO)C[C@@H]2C)cc1 -2.96%
Cc1cc(C)c(NC(=O)C2CCCCN2C)c(C)c1 (centres undefined) 0.003%
C[C@@H]1CN([C@@H](C)CO)C(=O)c2cccc(N(C)C)c2O[C@H]1CN(C)C(=O)Nc1ccc(C(F)(F)F)cc1 -3.99%
Cc1noc(C)c1S(=O)(=O)N(C)C[C@@H]1OCCCC[C@@H](C)Oc2ccc(NC(=O)CCCCCC(=O)Nc3ccccc3N)cc2C(=O)N([C@H](C)CO)C[C@@H]1C 10.5%
CCC(=O)N1[C@@H]2Cn3c(cccc3=O)[C@H]1[C@@H](C(=O)NCc1ccccc1)[C@@H]2CO 11.4%
CCS(=O)(=O)N1CCCCN2[C@H](CO)[C@@H](c3ccc(-c4ccc(C#N)cc4)cc3)[C@@H]2C1 -5.77%
O=C(Cc1ccccc1)N[C@H]1C=C[C@@H](CC(=O)N2CCOCC2)O[C@H]1CO 1.97%
C[C@@H]1CN([C@H](C)CO)C(=O)c2cc(NC(=O)Nc3cccc4ccccc34)ccc2O[C@H]1CN(C)C(=O)Nc1ccc(C(F)(F)F)cc1 -2%
O=C(NC1CCCC1)N1CCCCN2[C@H](CO)[C@@H](c3ccc(-c4cncnc4)cc3)[C@H]2C1 -4.8%
O=C(C[C@H]1C=C[C@H](NC(=O)C2CCC2)[C@@H](CO)O1)NC1CCC1 9.85%
CC(C)(C)NC(=O)CSc1ncnc2c1cnn2-c1ccccc1 -13.4%
COc1ccc(-c2cnc3c(c2)C(=O)N([C@@H](C)CO)C[C@@H](C)[C@@H](CN(C)S(C)(=O)=O)O3)cc1 3.57%
C/C=C/c1cnc2c(c1)C(=O)N([C@@H](C)CO)C[C@@H](C)[C@@H](CN(C)C(=O)C1CCCCC1)O2 9.19%
C[C@@H]1CN([C@H](C)CO)C(=O)c2c(c3ccccc3n2C)-c2ccccc2CO[C@H]1CN(C)S(=O)(=O)c1cccs1 -0.083%
CCC(=O)N1[C@@H]2Cn3c(ccc(C4=CCCCC4)c3=O)[C@H]1[C@@H](C(=O)N[C@H](C)c1ccccc1)[C@@H]2CO -6.47%
C/C=C/c1ccc2c(c1)O[C@H](CN(C)S(=O)(=O)c1ccccc1)[C@H](C)CN([C@@H](C)CO)S2(=O)=O -9.07%
COc1ccc(NC(=O)Nc2ccc3c(c2)C(=O)N([C@@H](C)CO)C[C@@H](C)[C@H](CN(C)C(=O)Cc2ccccc2)OCCCC[C@H](C)O3)cc1 6.38%

outcome, inactive:
Cc1cccc(C)c1NC(=O)C1NC(=O)CC1c1ccccc1 (centres undefined)
